In the supplement of paper PMC11732987, “Enantioselective OTUD7B fragment discovery through chemoproteomics screening and high-throughput optimisation” (Communications Chemistry, 2025):

How the values were obtained:
Assay in all cases: log2 ratio of Biotin-Ahx-Ub-VS probe labelling (fragment/DMSO); higher = less target engagement (more negative = stronger competition), active = hit call of the paper (q ≤ 0.05, log2 ratio ≤ -1)
Conditions in all cases: compound concentration: 200 uM; treatment time: 3 h
[1] = molecular target: T1, OTUD6B (UniProt Q8N6M0)
T1 sequence (whole entry): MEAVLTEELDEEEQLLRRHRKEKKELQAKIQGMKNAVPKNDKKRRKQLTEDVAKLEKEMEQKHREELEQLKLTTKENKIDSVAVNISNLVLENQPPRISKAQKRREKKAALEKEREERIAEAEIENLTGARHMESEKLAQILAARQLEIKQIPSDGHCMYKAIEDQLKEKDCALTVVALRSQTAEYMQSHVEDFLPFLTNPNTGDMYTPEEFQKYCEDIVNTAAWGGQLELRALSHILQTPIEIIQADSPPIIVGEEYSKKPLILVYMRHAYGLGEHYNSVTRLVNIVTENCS
Summary of the method: (§1)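 Labelled DUBs were enriched with NeutrAvidin, digested with LysC and trypsin, and run by diaPASEF LC-MS/MS. The labelling used Biotin-Ahx-Ub-VS at 0.5 µM final for 1 h on HEK293T lysate (495 µg per sample) previously treated in triplicate with fragment at 200 µM or vehicle for 3 h. Values are average log2 fragment/vehicle ratios by unpaired t-test on global-median-normalised Spectronaut quantities of proteins with ≥2 unique peptides.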

[2] = molecular target: T2, OTUD7B (UniProt Q6GQQ9)
T2 sequence (whole entry): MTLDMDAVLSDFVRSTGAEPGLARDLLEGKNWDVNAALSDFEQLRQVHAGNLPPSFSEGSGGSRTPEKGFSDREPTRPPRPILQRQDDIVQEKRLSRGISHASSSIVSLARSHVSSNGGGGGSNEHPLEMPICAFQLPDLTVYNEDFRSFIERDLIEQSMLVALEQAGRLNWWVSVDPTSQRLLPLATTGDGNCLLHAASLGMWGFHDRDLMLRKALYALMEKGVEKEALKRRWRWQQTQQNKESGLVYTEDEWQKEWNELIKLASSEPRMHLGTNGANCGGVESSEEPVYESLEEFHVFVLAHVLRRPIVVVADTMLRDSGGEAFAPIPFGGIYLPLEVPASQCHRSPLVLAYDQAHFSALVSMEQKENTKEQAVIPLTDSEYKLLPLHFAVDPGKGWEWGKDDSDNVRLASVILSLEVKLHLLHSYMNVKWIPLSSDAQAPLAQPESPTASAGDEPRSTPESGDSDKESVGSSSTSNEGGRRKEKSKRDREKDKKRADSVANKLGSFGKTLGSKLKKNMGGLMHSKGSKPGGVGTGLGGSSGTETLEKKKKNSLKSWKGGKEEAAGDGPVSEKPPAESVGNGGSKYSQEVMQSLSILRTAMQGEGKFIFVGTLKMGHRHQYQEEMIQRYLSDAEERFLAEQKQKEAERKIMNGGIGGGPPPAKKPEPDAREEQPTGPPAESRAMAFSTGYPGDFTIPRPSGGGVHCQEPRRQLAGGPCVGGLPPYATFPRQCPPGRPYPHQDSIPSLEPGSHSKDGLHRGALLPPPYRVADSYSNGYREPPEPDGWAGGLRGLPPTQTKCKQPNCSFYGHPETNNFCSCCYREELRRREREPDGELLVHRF
Summary of the method: as §1

[3] = molecular target: PRPF8 (UniProt Q6P2Q9)
Summary of the method: as §1

[4] = molecular target: T3, PSMD7 (UniProt P51665)
T3 sequence (whole entry): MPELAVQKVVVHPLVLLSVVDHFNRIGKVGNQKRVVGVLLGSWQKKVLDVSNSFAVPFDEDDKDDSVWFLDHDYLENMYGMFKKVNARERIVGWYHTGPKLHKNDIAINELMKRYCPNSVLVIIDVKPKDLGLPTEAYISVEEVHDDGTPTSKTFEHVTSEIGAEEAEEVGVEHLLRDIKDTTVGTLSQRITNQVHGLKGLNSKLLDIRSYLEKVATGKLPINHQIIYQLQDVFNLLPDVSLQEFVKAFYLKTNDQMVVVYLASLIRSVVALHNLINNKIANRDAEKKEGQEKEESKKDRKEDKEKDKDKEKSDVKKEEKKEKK
Summary of the method: as §1

[5] = molecular target: UCHL1 (UniProt P09936)
Sequence of UCHL1 (P09936 whole entry, looked up): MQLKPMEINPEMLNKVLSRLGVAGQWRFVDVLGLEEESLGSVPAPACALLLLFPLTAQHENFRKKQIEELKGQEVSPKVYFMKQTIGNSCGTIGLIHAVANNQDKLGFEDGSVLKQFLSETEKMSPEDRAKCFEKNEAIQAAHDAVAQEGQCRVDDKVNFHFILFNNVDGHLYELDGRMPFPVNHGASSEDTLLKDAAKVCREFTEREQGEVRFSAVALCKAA
Summary of the method: as §1

[6] = molecular target: T4, UCHL3 (UniProt P15374)
T4 sequence (whole entry): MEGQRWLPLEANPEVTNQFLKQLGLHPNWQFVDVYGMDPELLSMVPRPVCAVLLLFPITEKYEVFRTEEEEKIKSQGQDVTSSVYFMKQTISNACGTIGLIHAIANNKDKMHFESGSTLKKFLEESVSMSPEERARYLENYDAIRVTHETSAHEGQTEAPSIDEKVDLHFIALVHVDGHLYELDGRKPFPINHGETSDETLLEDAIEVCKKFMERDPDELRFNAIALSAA
Summary of the method: as §1

[7] = molecular target: T5, UCHL5 (UniProt Q9Y5K5)
T5 sequence (whole entry): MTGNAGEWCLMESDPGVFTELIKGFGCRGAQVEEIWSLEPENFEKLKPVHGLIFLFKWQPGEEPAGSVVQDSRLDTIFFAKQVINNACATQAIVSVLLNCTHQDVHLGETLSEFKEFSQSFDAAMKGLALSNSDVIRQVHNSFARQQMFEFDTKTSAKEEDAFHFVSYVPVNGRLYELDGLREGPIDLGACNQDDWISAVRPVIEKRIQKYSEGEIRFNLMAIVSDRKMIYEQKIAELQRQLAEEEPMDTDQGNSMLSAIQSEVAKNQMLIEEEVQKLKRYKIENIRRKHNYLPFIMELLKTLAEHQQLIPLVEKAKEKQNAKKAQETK
Summary of the method: as §1

[8] = molecular target: USP10 (UniProt Q14694)
Sequence of USP10 (Q14694 whole entry): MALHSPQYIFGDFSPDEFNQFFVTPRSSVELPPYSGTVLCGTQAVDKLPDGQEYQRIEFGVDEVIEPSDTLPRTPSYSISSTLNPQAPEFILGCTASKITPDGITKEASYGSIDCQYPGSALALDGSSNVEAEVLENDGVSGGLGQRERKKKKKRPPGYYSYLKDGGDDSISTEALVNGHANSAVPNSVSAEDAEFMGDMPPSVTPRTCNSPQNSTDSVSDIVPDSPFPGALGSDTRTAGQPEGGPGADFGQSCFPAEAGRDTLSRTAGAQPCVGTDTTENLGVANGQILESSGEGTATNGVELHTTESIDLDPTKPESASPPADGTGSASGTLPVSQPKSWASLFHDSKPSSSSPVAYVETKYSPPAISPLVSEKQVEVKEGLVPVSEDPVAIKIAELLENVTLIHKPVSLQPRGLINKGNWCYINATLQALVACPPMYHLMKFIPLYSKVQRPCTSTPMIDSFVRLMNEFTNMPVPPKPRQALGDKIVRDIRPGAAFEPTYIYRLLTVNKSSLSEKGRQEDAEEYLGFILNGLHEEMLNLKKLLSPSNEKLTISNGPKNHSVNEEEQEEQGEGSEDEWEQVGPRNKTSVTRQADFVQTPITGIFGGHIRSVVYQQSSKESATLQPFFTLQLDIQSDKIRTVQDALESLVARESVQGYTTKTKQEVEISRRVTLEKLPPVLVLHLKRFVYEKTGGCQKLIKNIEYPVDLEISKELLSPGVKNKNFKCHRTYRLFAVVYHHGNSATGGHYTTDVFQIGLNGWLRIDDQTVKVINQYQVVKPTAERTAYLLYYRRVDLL
Summary of the method: as §1

[9] = molecular target: T6, USP15 (UniProt Q9Y4E8)
T6 sequence (whole entry): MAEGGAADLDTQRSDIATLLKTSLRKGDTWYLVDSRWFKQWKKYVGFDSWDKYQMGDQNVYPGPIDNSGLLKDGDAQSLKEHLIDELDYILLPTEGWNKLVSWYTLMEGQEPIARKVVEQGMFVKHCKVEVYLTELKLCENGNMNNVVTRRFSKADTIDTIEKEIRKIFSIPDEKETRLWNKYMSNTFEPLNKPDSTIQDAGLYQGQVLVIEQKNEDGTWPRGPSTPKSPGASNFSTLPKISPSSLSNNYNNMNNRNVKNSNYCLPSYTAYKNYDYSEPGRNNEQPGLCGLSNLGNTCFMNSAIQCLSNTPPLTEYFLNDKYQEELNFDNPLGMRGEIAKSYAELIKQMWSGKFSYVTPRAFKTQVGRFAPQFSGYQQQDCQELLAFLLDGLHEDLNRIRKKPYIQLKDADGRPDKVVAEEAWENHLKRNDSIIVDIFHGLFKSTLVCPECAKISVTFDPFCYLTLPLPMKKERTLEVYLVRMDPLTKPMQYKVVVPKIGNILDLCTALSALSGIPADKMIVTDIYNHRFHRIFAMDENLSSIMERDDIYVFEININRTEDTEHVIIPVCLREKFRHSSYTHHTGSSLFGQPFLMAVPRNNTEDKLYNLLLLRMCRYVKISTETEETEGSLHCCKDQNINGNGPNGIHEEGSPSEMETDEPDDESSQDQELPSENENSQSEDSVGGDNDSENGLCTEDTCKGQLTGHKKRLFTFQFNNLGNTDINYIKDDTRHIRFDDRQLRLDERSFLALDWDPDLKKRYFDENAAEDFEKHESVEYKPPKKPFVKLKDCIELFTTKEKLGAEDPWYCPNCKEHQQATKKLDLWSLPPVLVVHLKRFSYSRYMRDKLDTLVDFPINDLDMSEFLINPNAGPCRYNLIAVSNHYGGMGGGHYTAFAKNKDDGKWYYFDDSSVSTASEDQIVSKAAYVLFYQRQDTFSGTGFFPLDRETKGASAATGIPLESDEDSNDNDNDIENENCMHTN
Summary of the method: as §1

Measured: log2 ratio of Biotin-Ahx-Ub-VS probe labelling

Cc1nc(-c2cccc(NC(=O)CCl)c2)cs1
inactive: [1] -0.247 | [2] -0.69 | [3] 0.052 | [4] -0.167 | [5] -0.133 | [6] -0.844 | [7] -0.43 | [8] -0.202 | [9] -0.235
